In PubChem BioAssay one finds inhibition data, which are given here for 40 compounds.

Unmarked numbers belong to inactive results. The rule behind the calls is not given here.

Sequence of Pantothenate synthetase (Mycobacterium tuberculosis (strain ATCC 25618 / H37Rv)) (P9WIL5 whole entry, looked up): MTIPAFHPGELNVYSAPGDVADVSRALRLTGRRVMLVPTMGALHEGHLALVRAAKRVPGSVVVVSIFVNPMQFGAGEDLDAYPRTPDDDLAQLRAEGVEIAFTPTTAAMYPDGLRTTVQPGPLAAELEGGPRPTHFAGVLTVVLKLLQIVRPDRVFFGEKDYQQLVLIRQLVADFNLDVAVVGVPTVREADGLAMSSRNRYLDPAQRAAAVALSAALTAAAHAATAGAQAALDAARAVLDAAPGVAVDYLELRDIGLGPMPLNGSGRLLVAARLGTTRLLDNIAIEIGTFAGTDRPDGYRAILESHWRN

This assay concerns the target Pantothenate synthetase (Mycobacterium tuberculosis (strain ATCC 25618 / H37Rv)) (UniProt P9WIL5). Put plainly: Recombinant Mtb pantothenate synthetase (PanC) inhibitors, coupled enzyme, confirmatory (AID 375).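 Note: 0% = full reaction with vehicle and 100% = no enzyme background.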 To be noted: coupled enzyme assay; at 10 µM, active compounds read high.
As usually defined, the inhibition is the relative decrease from the control value, in per cent. With `CCN(C(=O)COC(=O)c1cc(C)n(-c2ccc(F)cc2)c1C)C1CCS(=O)(=O)C1` (stereo not given), the inhibition is 1%. On to `Cc1ccc2[nH]c(=O)c(CN(Cc3ccc4c(c3)OCO4)Cc3nnnn3Cc3ccco3)cc2c1`, for which the inhibition was 0%. In the case of `O=c1[nH]c(SCc2ccc(F)cc2)nc2c1cnn2-c1ccc(F)cc1`, the inhibition is 0%.

`O=C1CC(C2CCCO2)C(=O)N1Cc1ccccc1` (stereo not given): the inhibition was 0%. The figure for `O=C1Nc2ccccc2OC1CC(=O)N1CCCC1` (stereo not given) is 0%. As to `CCCC(CCC)C(=O)NCCN1CCOCC1`, the inhibition is 0%.

With `O=C(Nc1nnc(C2CCCC2)s1)C1CCN(S(=O)(=O)c2ccc(Cl)cc2)CC1`, the inhibition was 0%. For the compound `Cc1ccc(-c2nnc(-c3cccc(Br)c3)o2)cc1`, the inhibition was 0%. Under `CCCC(c1nnnn1Cc1ccc(OC)cc1)N1CCN(c2ccccc2OC)CC1` (stereo not given) stands 0%; under `CSc1nnc(-c2cnccn2)n1C`, 0%; under `COc1cc(C2c3c(oc4c(C)cc(C)cc4c3=O)C(=O)N2Cc2cccnc2)cc(OC)c1OC` (stereo not given), 2%. `Cn1c(COc2ccc(Cl)cc2)nnc1SCC(=O)NC1CCCCC1`: the inhibition was 0%. For the compound `COc1cc(Br)cc(/C=N/c2ncn[nH]2)c1O`, the inhibition is 5%. With `CCCC1C(C#N)=C(N)Oc2n[nH]c(C(C)(C)C)c21` (stereo not given), the inhibition is 0%. Regarding `Cc1ccc(-n2c(N)c(C(N)=O)sc2=S)cc1`, the inhibition was 6%. Under `COCCOC(=O)C1=C(N)OC2=C(C(=O)CC(C)(C)C2)C1c1cccnc1` (stereo not given) stands 0%; under `CC(=O)[C@@]1(O)CC[C@H]2[C@@H]3C[C@H](C)C4=CC(=O)C=C[C@]4(C)[C@@]3(F)[C@@H](O)C[C@@]21C`, 6%. Take `CCN1CCN(c2ncnc3c2cnn3-c2ccc(C)cc2C)CC1`: the inhibition is 9%.

In the case of `COc1cccc(-c2nnc3sc(-c4ccc(C)cc4)nn23)c1`, the inhibition is 0%. Under `CCc1c(C(=O)Nc2ncn(Cc3cccc(C)c3)n2)csc1C` stands 4%; under `N=c1nc(N2CCCCC2)cc(N)n1O`, 0%; under `COc1ccc(-c2nnc(SCC(=O)Nc3ccc(Cl)cc3)n2C)cc1`, 0%. As to `Cc1nc2sc(C(c3ccco3)N3CCN(c4ccccc4F)CC3)c(O)n2n1` (stereo not given), the inhibition is 0%. Consider `COc1ccc(-c2nc3c(c(=O)n(C)c(=O)n3C)n2CC2CC(c3ccccc3)=NO2)cc1OC` (stereo not given), for which the inhibition was 1%.

Take `COC(=O)c1ccccc1NC(=O)C1CCCCC1C(=O)O` (stereo not given): the inhibition was 0%. Take `O=C1CCCC2=C1C(c1ccsc1)CC(=O)N2c1ccccc1` (stereo not given): the inhibition was 0%. The figure for `COc1ccc2c(c1)C1(Nc3ccccc3-c3nc4ccccc4n31)C(=O)N2` (stereo not given) is 0%; for `COCCn1c(SCC(=O)N2CCc3ccccc32)nc2c(c1=O)SC(C)C2` (stereo not given) it is 1%. Under `COc1cc(OC)cc(C(=O)N2c3ccc(F)cc3CCC2C)c1` (stereo not given) stands 0%; under `COc1ccc2cc(C#N)c(SCC(=O)N3CCCC3)nc2c1`, 7%; under `COC(=O)c1ccc(C2CC(=O)Nc3cc(OC)c(OC)c(OC)c32)cc1` (stereo not given), 0%.

`O=C(NCCc1ccccc1)c1cc(-c2ccco2)on1`: the inhibition is 5%.

Turning to `CCn1c(SCC(=O)C(C)(C)C)nnc1-c1cnccn1`, the inhibition was 0%. Under `O=C(Nc1ccccc1)N(O)c1ccc(Cl)cc1` stands 4%; under `CC(C)(C)C(=O)CNS(=O)(=O)c1ccc(S(=O)(=O)NC2CCCC2)cc1`, 0%; under `COC(=O)c1cc(Br)c(=O)n(-c2ccc(OC)cc2)c1`, 0%. For the compound `O=S(=O)(NCc1ccco1)c1cccc2cccnc12`, the inhibition was 1%. In the case of `CCOC(=O)N1CCN(C(=O)c2ccc(CS(=O)(=O)c3ccc(OC)cc3)o2)CC1`, the inhibition was 1%. In the case of `CCOC(=O)C1=C(O)C(=O)N(c2ccc(S(N)(=O)=O)cc2)C1c1ccccc1` (stereo not given), the inhibition was 0%. In the case of `O=C(CN1C(=O)NC2(CCCCCC2)C1=O)N1CCC(Cc2ccccc2)CC1`, the inhibition is 2%.
